Out of some 5,600 compounds screened, about 4,400 (79%) were called active. The set was probably picked from earlier hits. A selection follows. Unmarked numbers belong to inactive results. Rule as the data show it: active = inhibition above about 27%; inactive = the rest.

Chain of Fructose-bisphosphate aldolase (Mycobacterium tuberculosis (strain ATCC 25618 / H37Rv)) (P9WQA3 whole entry, looked up): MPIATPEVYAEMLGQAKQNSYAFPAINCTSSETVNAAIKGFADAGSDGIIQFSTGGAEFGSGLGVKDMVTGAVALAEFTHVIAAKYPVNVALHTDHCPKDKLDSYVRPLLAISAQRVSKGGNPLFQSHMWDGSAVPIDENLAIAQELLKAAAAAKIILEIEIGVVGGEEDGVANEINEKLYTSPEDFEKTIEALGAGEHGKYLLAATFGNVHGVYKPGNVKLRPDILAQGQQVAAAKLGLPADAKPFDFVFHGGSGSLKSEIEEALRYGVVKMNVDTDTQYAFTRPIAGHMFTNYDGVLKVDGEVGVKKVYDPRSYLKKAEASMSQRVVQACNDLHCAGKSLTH

The assay concerns the target Fructose-bisphosphate aldolase (Mycobacterium tuberculosis (strain ATCC 25618 / H37Rv)) (UniProt P9WQA3). The assay is described as follows: M. tuberculosis aldolase blockers, biochemical, fluorescence, strain H37Rv, confirmation (AID 651616).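 Also: 0% = vehicle wells and 100% = reference inhibitor wells.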 The following applies: purified M. tuberculosis FBA, fluorescence read-out, at 1 µM, stronger effect = higher value.
Turning to `CCCCN(CCCC)CC(O)Cn1c2ccccc2c(=O)c2ccccc21` (configuration not stated), the inhibition is 113% (active).

Turning to `CC1(C)Cc2c(C#N)c(SCc3nc4ccccc4[nH]3)nc(N3CCOCC3)c2CO1`, the inhibition was -3.68%.

In the case of `CC[C@@H]1Cc2cc(O)ccc2C2=C1c1ccc(O)cc1C[C@H]2CC`, the inhibition is 109% (active).

For the molecule `Cn1nc(-c2ccc(Cl)cc2)c2cc(C(=O)NCc3ccco3)sc21`, the inhibition was 47.8% (active).

As to `CCCCNc1c(-c2cccc(Sc3ccc(OC)cc3)c2)nc2ccccn12`, the inhibition was 35.1% (active).

As to `COc1ccc(-c2cc(C(=O)Nc3ccccc3O)c3ccccc3n2)cc1`, the inhibition is 133% (active).

Turning to `Cn1c(-c2ccco2)nc2cc3ccccc3cc21`, the inhibition is 46.4% (active).

With `Oc1ccccc1C1=NN(c2ccccc2)C(c2ccccc2)C1` (configuration not stated), the inhibition was 107% (active).

Consider `CCN(CC)c1ccc2cc(C(=O)O)c(=O)oc2c1`, for which the inhibition was 22.1%.

With `Cc1cc(C)nc(SCc2cn3c(C)cc(C)nc3n2)n1`, the inhibition was 102% (active).

As for `COc1ccccc1N1N=C(c2cccs2)CC1c1ccccc1` (configuration not stated), the inhibition is 46.8% (active).

In the case of `COc1cc(OC)cc(C(=O)Nc2ccc(-c3nc4ccccc4o3)c(O)c2)c1`, the inhibition is 148% (active).

On to `CCCN(C(=O)CSc1nnc(N)s1)c1c(N)n(Cc2ccccc2)c(=O)[nH]c1=O`, for which the inhibition was 59.2% (active).

For the molecule `Cc1ccc(Cn2c(C)nc3c(c2=O)c2nc4ccccc4nc2n3Cc2ccco2)cc1`, the inhibition is 55% (active).

With `Cc1nn(-c2ccccc2)nc1C(=O)OCC(=O)N1CCCCC1C` (configuration not stated), the inhibition was -2.48%.

As for `Cc1ccc2nc(/C(C#N)=C\c3ccc(OC(=O)c4cccs4)cc3)[nH]c2c1`, the inhibition was 53.5% (active).

As to `CC(C)n1c(-c2cccs2)nc2ccccc21`, the inhibition was 87% (active).

Consider `CCCc1nc2oc3c(=O)[nH]cnc3c2c2c1COC(C)(C)C2`, for which the inhibition was 108% (active).

Regarding `O=C(CCc1ccccc1)Nc1cccc(-c2nnc(-c3ccco3)o2)c1`, the inhibition was 91% (active).

For `COc1ccc(-c2nc3cc(C)ccn3c2NC2CCCCC2)cc1SC1CCCCC1`, the inhibition is 53.2% (active).

With `CCCc1cc(=O)oc2c(C)c(OCC(=O)N3CCC(C(=O)O)CC3)ccc12`, the inhibition is -5.02%.

Regarding `COCCCn1c(C(=O)NC2CCCCC2)cc2c(=O)n3cccc(C)c3nc21`, the inhibition is 66.3% (active).

Take `CCOc1c2ccc(C(=O)NCc3ccc(OC(F)(F)F)cc3)cc2nn1C`: the inhibition was 106% (active).

For `CCOC(=O)N1CCC(NC(=O)c2cnn3ccccc23)CC1`, the inhibition is 42.5% (active).

As for `Cc1cc(C)c2c(n1)sc1c(=O)n(-c3ccccc3)c(=O)[nH]c12`, the inhibition was 75.8% (active).

With `Oc1ccc(Br)cc1C=Nc1ccc2[nH]ncc2c1`, the inhibition is 79.1% (active).

In the case of `Cc1noc(C)c1COc1ccc2ccc(=O)oc2c1`, the inhibition was 55.1% (active).

For `CCCCn1c(-c2cccc(C)c2)nc2cc3[nH]c(=O)c(C(C)C)nc3cc21`, the inhibition was 34.1% (active).

`CCOC(=O)c1[nH]c2ccc(OC)cc2c1NC(=O)CCN1CCN(Cc2ccccc2)CC1`: the inhibition is 3.58%.

`CCOC(=O)c1c(-c2ccccc2)oc2ccc(OCC(=O)NN)cc12`: the inhibition is 108% (active).

Turning to `COC(=O)c1c(-c2ccsc2)oc2ccc(-c3cc(OC)c(OC)c(OC)c3)cc12`, the inhibition is 2.75%.

`COCCCNC(=S)NCCNc1nc2cc(C)c(C)cc2cc1C#N`: the inhibition is 91.5% (active).

Turning to `O=C(Nc1cccc2ccccc12)N1CCC2(CC1)OCCO2`, the inhibition is 124% (active).

As to `O=C(Nc1nncs1)c1ccccc1NS(=O)(=O)c1cccs1`, the inhibition was 141% (active).

In the case of `CCOC(=O)c1cc2cc(C)ccc2[nH]1`, the inhibition is 50.4% (active).

For `O=C(NCc1cccc(Cl)c1)C1=CC=CN2CCS(=O)(=O)N=C12`, the inhibition is 11.8%.

In the case of `CCOc1c2ccc(C(=O)NCc3ccc4c(c3)OCO4)cc2nn1C`, the inhibition was 107% (active).

As for `CN(C)c1ccc(/C=N/NC(=O)C(O)c2ccc(Br)cc2)cc1` (configuration not stated), the inhibition was 72.9% (active).

On to `COc1ccccc1NC(=O)COc1ccc(C(=O)OCC(=O)N(C(C)C)C(C)C)cc1OC`, for which the inhibition was 0.36%.

With `Cc1ccc(C2Nc3cccc4cccc(c34)N2)cc1`, the inhibition was 177% (active).

Take `O=C(NCCN1CCN(Cc2ccccc2)CC1)c1cc2c(=O)[nH]c3ccccc3c2s1`: the inhibition is 133% (active).

`CCN1CCc2c(C#N)c(NCc3ccccc3)nc(NCCO)c2C1`: the inhibition is 175% (active).

With `COc1ccc(-c2cc(C(=O)N(C)Cc3ccccc3)c3ccccc3n2)cc1`, the inhibition is -2.17%.

Turning to `Cc1ccc(-n2c(=O)c(C#N)cc3c(=O)n4ccccc4nc32)cc1C`, the inhibition was 21.8%.

On to `COc1cc(/C=C/c2ccc(/C=C/c3cc(OC)c(OC)c(OC)c3)cc2)cc(OC)c1OC`, for which the inhibition is 27.4% (active).

In the case of `Fc1ccc(COc2cccc(-c3n[nH]c(=S)o3)c2)cc1`, the inhibition was 169% (active).

`CCCNC(=O)c1c(N)n(-c2ccc(S(N)(=O)=O)cc2)c2nc3ccccc3nc12`: the inhibition was 25.9%.

Values taken from PubChem BioAssay AID651616 (The Scripps Research Institute Molecular Screening Center, 2012).
